# Data as given in paper PMC6925144, “A prospective compound screening contest identified broader inhibitors for Sirtuin 1” (Scientific Reports, 2019).
# The full ranking holds about 3,200 compounds; the median of “TSA(without NAD+) / Primary screening (TSA) / delta Tm (K)” is about -0.07, and the highest 2% start at about 0.37. For the sample, the highest values were picked, then their nearest neighbours and some compounds at random.
# Biological target: NAD-dependent deacetylase Sirtuin 1 (human, UniProt Q96EB6)
# Test: primary screen, delta tm
# Set-up: single well (n = 1)
# Conditions: 10 µM
# Protocol: A total of 3,192 compounds extracted from the proposed lists were first screened by thermal shift assay (TSA), which determined a melting temperature shift (ΔTm) of Sirtuin 1 upon the addition of a test compound at a concentration of 10 µM (n = 1) with primary hit criteria of ΔTm > 0.45 K or ΔTm < −1.5 K. Primary hits (48 compounds) were retested in the same assay at three concentrations (5, 10, 20 µM, n = 4) for hit confirmation and for dose-dependency check. Secondary hits (41 compounds) were checked their selectivity for Sirtuin 1 based on counterscreening on unrelated protein targets (bovine carbonic anhydrase (CA) and recombinant SH2 domain of hABL1 kinase (ABL1)) at three different concentrations (5, 10, 20 µM, n = 4), which yielded 38 hit compounds, hereafter referred to as TSA hits. The TSA screening above was conducted in the absence of NAD+.
# NAD-dependent deacetylase Sirtuin 1, sequence (Q96EB6 2-747 limits assumed): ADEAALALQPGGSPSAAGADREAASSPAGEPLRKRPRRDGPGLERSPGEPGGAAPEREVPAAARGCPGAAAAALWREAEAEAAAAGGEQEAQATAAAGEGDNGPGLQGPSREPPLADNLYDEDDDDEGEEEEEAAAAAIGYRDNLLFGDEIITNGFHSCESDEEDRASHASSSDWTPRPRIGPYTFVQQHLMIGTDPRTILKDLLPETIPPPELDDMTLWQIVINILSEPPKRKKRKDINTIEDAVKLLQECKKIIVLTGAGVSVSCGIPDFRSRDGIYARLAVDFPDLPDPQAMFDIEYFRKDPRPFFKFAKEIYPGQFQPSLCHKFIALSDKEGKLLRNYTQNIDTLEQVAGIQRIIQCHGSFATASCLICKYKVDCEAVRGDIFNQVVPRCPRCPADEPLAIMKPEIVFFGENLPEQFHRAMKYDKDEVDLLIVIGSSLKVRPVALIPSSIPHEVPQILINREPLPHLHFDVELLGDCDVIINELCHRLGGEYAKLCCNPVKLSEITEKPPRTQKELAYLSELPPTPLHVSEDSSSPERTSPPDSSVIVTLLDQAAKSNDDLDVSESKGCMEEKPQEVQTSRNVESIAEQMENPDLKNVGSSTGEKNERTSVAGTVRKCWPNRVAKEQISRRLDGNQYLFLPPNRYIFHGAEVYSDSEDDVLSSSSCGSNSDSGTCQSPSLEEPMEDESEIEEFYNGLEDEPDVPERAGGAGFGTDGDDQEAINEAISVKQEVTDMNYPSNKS
row,Structure (SMILES),TSA(without NAD+) / Primary screening (TSA) / delta Tm (K)
1,NC(=O)c1c(NC(=O)C2CCN(c3ncc(C(F)(F)F)cc3Cl)CC2)sc2c1CCC2,0.39
2,Cc1ccc2c(c1)c(=O)n(C)c1nnc(CN3CCc4ccccc4C3)n21,-0.32
3,CC(C)Oc1ccc(C2C(C(=O)c3ccco3)=C(O)C(=O)N2CCCN2CCOCC2)cc1 (stereo not shown),-0.02
4,Cc1nc(-c2ccc(CCNC(=O)c3ccc(NC(N)=O)cc3)s2)cs1,0.23
5,CC(=O)Nc1ccc(NC(=O)c2ccccc2SCC(=O)NC23CC4CC(CC(C4)C2)C3)cc1,-0.21
6,Oc1cccc2c1Cc1c-2nc2ccc(Cl)cc2c1-c1ccccc1Cl,0.38
7,CS(=O)(=O)c1ccc(NC(=O)c2ccccc2SCC(=O)NC23CC4CC(CC(C4)C2)C3)cc1,-0.03
8,CCS(=O)(=O)Nc1ccc(S(=O)(=O)Nc2nccs2)c(OC)c1,-0.18
9,CCCOCC(=O)O,-0.13
10,CC(Nc1cccc(C(N)=O)c1)C1CN(Cc2ccccc2)CCO1 (stereo not shown),-0.18
11,CN(c1ccccc1)S(=O)(=O)c1ccc(C(=O)Nc2cccc(S(=O)(=O)N3CCOCC3)c2)cc1,0.02
12,CCOc1cc(/C=N/NC(=O)c2cc3c(s2)CCCC3)ccc1OCC(=O)Nc1cccc(C(F)(F)F)c1,5.11
13,O=C(Nc1cccc(S(=O)(=O)N2CCOCC2)c1)c1cccc(S(=O)(=O)N2CCc3ccccc32)c1,0.37
14,CN(c1ccccc1)S(=O)(=O)c1cccc(NC(=O)c2cccc(C#N)c2)c1,0.13
15,Cc1cccc2c(CC(=O)O)c(-c3ccccc3)[nH]c12,-0.02
16,COc1ccc(CNC(=S)NC2CCCCC2)cc1OC,-0.23
17,O=c1cc(CSc2nnc(Nc3ccccc3)s2)c2ccc(O)cc2o1,0.38
18,CC1CN(S(=O)(=O)c2cccc(C(=O)OCC(=O)COC(=O)c3cccc(S(=O)(=O)N4CC(C)OC(C)C4)c3)c2)CC(C)O1 (stereo not shown),-0.11
19,CCCNC(=O)Nc1ccc(OC)cc1,-0.12
20,Cc1sc2nc(CN3CCCC3)nc(N3CCC(C(N)=O)CC3)c2c1C,-0.12
21,Cc1sc2ncnc(N3CCC(C(N)=O)CC3)c2c1C,-0.11
22,NC(=O)C1CCN(c2nc(CSc3ccccc3)nc3sc4c(c23)CCCC4)CC1,1.78

row,Structure (SMILES),TSA(without NAD+) / Primary screening (TSA) / delta Tm (K)
1,NC(=O)C1CCN(c2nc(CN3CCCCC3)nc3sc4c(c23)CCC4)CC1,0.07
2,Cc1ccc(C2C(C(=O)c3cc4ccccc4o3)=C(O)C(=O)N2CCCN2CCOCC2)o1 (stereo not shown),0.02
3,NC(=O)C1CCCN(c2ncnc3sc4c(c23)CCCC4)C1 (stereo not shown),-0.18
4,O=C1CCCCC(C(=O)Nc2ccc(-c3nc4ccccc4[nH]3)cc2)N1 (stereo not shown),-0.03
5,O=C(NCC1CCCO1)Nc1ccc(NC(=O)c2ccccn2)cc1 (stereo not shown),0.07
6,NC(=O)C1CCN(c2ncnc3sc4c(c23)CCCC4)CC1,0.28
7,CCCn1c(NC(=O)c2ccc3c(c2)CCC(=O)N3)nc2ccccc21,0.12
8,COC(=O)c1cc(-c2csc(NC(=O)c3cccc(NC(=O)c4cnoc4C)c3)n2)c[nH]1,0.46
9,Cc1cc2ccccc2n1CC(=O)NCC(Cc1ccccc1)N(C)C (stereo not shown),-0.12
10,Cc1ccc(-n2c(C)c(C)c3c(N)ncnc32)cc1,0.02
11,CCOc1ccc(CCNC(=O)COC(=O)CNC(=O)C23CC4CC(CC(C4)C2)C3)cc1OCC,0.03
12,NC(=O)c1ncn(-c2ccncc2)c1N,-0.02
13,COc1ccc(N(C)S(=O)(=O)c2cccc(C(=O)Nc3cccc(C#N)c3)c2)cc1,0.22
14,COc1ccc(NC(C)c2ccc(S(C)=O)cc2)cn1 (stereo not shown),-0.18
15,CC(OC(=O)c1cccc(S(=O)(=O)Nc2ccc(F)cc2)c1)c1nc2ccccc2c(=O)[nH]1 (stereo not shown),0.02
16,NC(=O)c1ccc(OCC(=O)NC(=O)NCc2cccs2)cc1,0.03
17,O=C(CCSc1ncccn1)Nc1c(Cl)cccc1Cl,-0.04
18,Cc1ccc([N+](=O)[O-])cc1S(=O)(=O)Nc1ccc(C(=O)OC(C)C(=O)NC23CC4CC(CC(C4)C2)C3)cc1 (stereo not shown),0.86
19,Cc1ccc(N(C)S(=O)(=O)c2cccc(C(N)=O)c2)cc1,-0.11
20,O=C(O)C1CC(=O)N(c2cccc(-c3nc(C4CC4)no3)c2)C1 (stereo not shown),0.03
21,COc1ccc(C(N)=O)cc1NC(=O)c1nc2nc(C)cc(C)n2n1,-0.15
